Broadly, the AC50 is the concentration giving half of the maximal activity seen.

The nature of experiment [1]: TOX21_PR_BLA_Followup_Agonist_viability: Viability Assessment in the Tox21 HEK293 Progesterone Receptor (PR) Agonism Beta-lactamase Follow-Up Assay (AID 2283935).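 Note: signal loss means lower viability so actives are cytotoxic.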 An outline of the steps: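 HEK293T PR-UAS-bla, 3,000 cells/well, 2% CS-FBS; 6 hr pre-incubation; cpd in DMSO, 16 hr 37C; LiveBLAzer 2 hr RT, then CellTiter-Glo 30 min RT, luminescence. Decrease = lost viability.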

The nature of experiment [2]: TOX21_PR_BLA_Followup_Antagonist_viability: Viability Assessment in the Tox21 HEK293 Progesterone Receptor (PR) Antagonism Beta-lactamase Follow-Up Assay (AID 2283936).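 Note: hits lower the luminescence signal meaning cytotoxicity.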 An outline of the steps:
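PR-UAS-bla HEK293T cells (3,000/well, 2% charcoal-stripped FBS) given compound plus R5020 agonist, 16 h at 37C. CellTiter-Glo added after bla read, 30 min at room temperature; luminescence loss indicates cytotoxicity.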

In experiment [3] the target is PGR (gene 5241) (UniProt P06401). Kind of experiment: TOX21_PR_LUC_Followup_Antagonist: Tox21 HEK293 Progesterone Receptor (PR) Antagonism Luciferase Follow-Up Assay (AID 2283938).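 Note: curve fitted upward as signal gain over DMSO baseline despite antagonist label.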 An outline of the steps:
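Cells are grown 5 days in charcoal-stripped-FBS assay medium, plated, left 5 h, then dosed with compound and incubated 16 h. ONE-Glo reagent is added and luminescence read after 30 min.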

Experiment [4] can be described thus: TOX21_PR_LUC_Followup_Antagonist_viability: Viability Assessment in the Tox21 HEK293 Progesterone Receptor (PR) Antagonism Luciferase Follow-Up Assay (AID 2283940). An outline of the steps: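 Multiplexed viability counter-screen: after 5 days in charcoal-stripped-FBS medium, HEK293-PR-A-luc cells are plated, pinned with DMSO-dissolved compounds for 16 h at 37C, and ATP content is quantified luminescently via CellTiter-Glo.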

In experiment [5] the target is Thyroid hormone receptor alpha (Rattus norvegicus) + Thyroid hormone receptor beta (Rattus norvegicus) (UniProt P18113+P63059). Put plainly: TOX21_TR_LUC_GH3_Antagonist_Followup: Tox21 GH3 Thyroid Hormone Receptor Antagonism Luciferase Follow-Up Assay (AID 2283942). An outline of the steps:
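Rat pituitary GH3 cells with a TRα/TRβ-driven luciferase reporter, 5 h attachment, then 15 concentrations (92 uM to 5nM final) plus 1.0 nM T3 agonist, 24 h at 37C/5% CO2. ONE-Glo luminescence; signal change fitted against DMSO baseline.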

Experiment [6] has as its target THRA (gene 7067) (UniProt P10827). Put plainly: TOX21_TRA_COA_Antagonist_Followup_ratio: Tox21 Thyroid Hormone Receptor alpha Antagonism through Coactivator Recruitment Follow-Up Assay, Ratio (AID 2283953). An outline of the steps:
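520:495 nm emission ratio (excitation 340 nm) reports fluorescein-SRC-2 peptide recruitment to GST-TRα LBD by TR-FRET with Tb anti-GST antibody. Values were normalized to DMSO (0%) and T3 control wells (100%); loss of signal indicated antagonism.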

Experiment [7] has as its target THRB (gene 7068) (UniProt P10828). Kind of experiment: TOX21_TRB_BLA_Antagonist_Followup_ratio: Tox21 Thyroid Hormone Receptor beta Antagonism Beta-lactamase (BLA) Follow-Up Assay, Ratio (AID 2283958). An outline of the steps:
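HEK293T TRb-bla (GAL4 DBD + hTRβ LBD), 2% cs-FBS phenol red-free DMEM, 5 h attach; cpds 11-pt triplicate, 18 h 37C; CCF4-AM 2 h RT; 460/530 ratio vs DMSO; CellTiter-Glo viability same wells.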

A short description of experiment [8]: TOX21_TRB_BLA_Antagonist_Followup_viability: Viability Assessment in the Tox21 Thyroid Hormone Receptor beta Antagonism Beta-lactamase (BLA) Follow-Up Assay (AID 2283961). An outline of the steps: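 TRβ-bla HEK293T (human TRβ LBD fused to GAL4 DBD), 3,000 cells/well, 2% charcoal-stripped FBS, phenol red-free medium; 18 h compound exposure, 37C; CellTiter-Glo 30 min RT; luminescence, loss-of-signal readout.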

Experiment [9] deals with THRB (gene 7068) (UniProt P10828). Put plainly: TOX21_TRB_COA_Antagonist_Followup_ratio: Tox21 Thyroid Hormone Receptor beta Antagonism through Coactivator Recruitment Follow-Up Assay, Ratio (AID 2283967). An outline of the steps:
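Cell-free TR-FRET coactivator recruitment with GST-tagged TRβ LBD (5.0 nM) and fluorescein-labeled SRC-2 peptide (200 nM) detected by terbium anti-GST antibody (2 nM). The 520:495 nm emission ratio was normalized to DMSO (0%) and T3 (100%).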

Experiment [10] is described as follows: TOX21_TR_RXR_BLA_Antagonist_Followup_viability: Viability Assessment in the Tox21 Thyroid Hormone Receptor beta Retinoid X Receptor alpha (RXRa) Antagonism Beta-lactamase (BLA) Follow-Up Assay (AID 2283979). An outline of the steps: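 RXRa-UAS-bla HEK293T cells seeded 2,500/well in phenol red-free DMEM with 2% charcoal-stripped FBS, attached 5 h, then exposed to compounds at 11 concentrations in triplicate for 16 h at 37C/5% CO2. Viability read by CellTiter-Glo ATP luminescence; bidirectional fit versus DMSO.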

Experiment [11] has as its target Nucleoli Translocation, AR (gene 367) (UniProt P10275). Kind of experiment: UPITT_HCI_U2OS_AR_TIF2_Nucleoli_Antagonist: University of Pittsburgh U2OS Androgen Receptor-Transcriptional Intermediary Factor 2 (AR-TIF2) Antagonism High Content Imaging Assay for Nucleoli Translocation (AID 2283997). An outline of the steps: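 U2OS cells expressing RFP-tagged human AR and GFP-tagged TIF2 were imaged by high-content fluorescence microscopy for red AR signal in the nucleolar region. Compounds were screened at 20 uM final (0.2% DMSO), with activity fitted relative to DHT as baseline.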

Experiment [12] has the same target. Put plainly: UPITT_HCI_U2OS_AR_TIF2_Nucleoli_Agonist: University of Pittsburgh U2OS Androgen Receptor-Transcriptional Intermediary Factor 2 (AR-TIF2) Agonism High Content Imaging Assay for Nucleoli Translocation (AID 2283998). An outline of the steps:
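Readout is red (AR-RFP) fluorescence localized to nucleoli, measured by high-content imaging and analysed for increase relative to DMSO. Compound series spanned 0.195 to 50 uM final in 0.5% DMSO.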

Experiment [13] deals with Ratio of Nucleoli Translocation and Cytoplasm, AR (gene 367) (UniProt P10275). Kind of experiment: UPITT_HCI_U2OS_AR_TIF2_Nucleoli_Cytoplasm_Ratio_Agonist: University of Pittsburgh U2OS Androgen Receptor-Transcriptional Intermediary Factor 2 (AR-TIF2) Agonism High Content Imaging Assay for Ratio of Nucleoli Translocation and Cytoplasm (AID 2284000).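 Note: hits raise the red nucleolar to cytoplasm ratio above vehicle.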 An outline of the steps: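 U2OS cells expressing RFP-tagged human AR and GFP-tagged TIF2 were imaged by high-content fluorescence microscopy. The endpoint is the ratio of nucleolar to cytoplasmic red fluorescence, fitted for gain of signal relative to DMSO. Concentration-response spanned 0.195 to 50 uM final (0.5% DMSO).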

A short description of experiment [14]: CCTE_Harrill_HTTr_Viability_MCF7: CCTE's 6-hour Cell Viability Assessment for the High-Throughput Transcriptomics (HTTr) Platform, in MCF-7 cells cultured in DMEM + 10% fetal bovine serum, Harrill Lab (AID 2284010; active = hit-call score of the fitted dose curve at least 0.9, where 1 is the maximum; inactive = score below 0.9). An outline of the steps: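 Cells were dosed with chemicals in an eight-point dilution series, imaged 6 hours later for propidium iodide uptake, and the endpoint was analyzed by bidirectional fitting against DMSO as negative control.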

A short description of experiment [15]: CCTE_Harrill_HTTr_Apoptosis_MCF7: CCTE's 6-hour Apoptosis Assessment for the High-Throughput Transcriptomics (HTTr) Platform, in MCF-7 cells cultured in DMEM + 10% fetal bovine serum, Harrill Lab (AID 2284011; active = hit-call score of the fitted dose curve at least 0.9, where 1 is the maximum; inactive = score below 0.9). An outline of the steps:
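MCF-7 (DMEM + 10% FBS), 384-well; 8-pt dilution series, 6 h chemical exposure; caspase-3/7 activation via CellEvent Caspase 3/7 Green, HCI; bidirectional fit vs DMSO.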

For experiment [16], the target named is PGR (gene 5241) (UniProt P06401). Put plainly: TOX21_PR_BLA_Followup_Agonist_ratio: Tox21 HEK293 Progesterone Receptor (PR) Agonism Beta-lactamase Follow-Up Assay, Ratio (AID 2283933). An outline of the steps:
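HEK293T PR-UAS-bla, 2% CS-FBS; 6 hr preincubation, cpd/DMSO pinned, 16 hr 37C/5% CO2; LiveBLAzer B/G 2 hr RT; FRET ch2/ch1 ratio, agonist direction vs DMSO. Viability by CellTiter-Glo in same wells.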

The target is the same in experiment [17]. Put plainly: TOX21_PR_LUC_Followup_Agonist: Tox21 HEK293 Progesterone Receptor (PR) Agonism Luciferase Follow-Up Assay (AID 2283937; active = hit-call score of the fitted dose curve at least 0.9, where 1 is the maximum; inactive = score below 0.9). An outline of the steps: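 Cells: HEK293-PR-A-luc, 3,000/well, 10% charcoal-stripped FBS assay medium. Compound added after 5 h; 16 h, 37C, 0% CO2. ONE-Glo luciferase, luminescence. Positive fit vs DMSO.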
A short description of experiment [18]: CCTE_Harrill_HTTr_CellCount_MCF7: CCTE's Cell Proliferation Assessment for the High-Throughput Transcriptomics (HTTr) Platform, Harrill Lab (AID 2284012).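 Note: cells exposed to compound for six hours; intended direction is loss of nuclei count meaning fewer cells.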 An outline of the steps: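 Chemicals in eight-point dilution series are added to MCF-7 cells for six hours, nuclei are stained with Hoechst and imaged, and per-well nuclei counts are fitted in both directions relative to DMSO controls.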

Records with an inconclusive call do not appear. Active and inactive are the calls of the source. Rule for the calls, unless noted: active = hit-call score of the fitted dose curve at least 0.9, where 1 is the maximum; inconclusive = response in the unintended direction; inactive = score below 0.9.

THRB (gene 7068), sequence (P10828 whole entry, looked up, the tested form may be a part): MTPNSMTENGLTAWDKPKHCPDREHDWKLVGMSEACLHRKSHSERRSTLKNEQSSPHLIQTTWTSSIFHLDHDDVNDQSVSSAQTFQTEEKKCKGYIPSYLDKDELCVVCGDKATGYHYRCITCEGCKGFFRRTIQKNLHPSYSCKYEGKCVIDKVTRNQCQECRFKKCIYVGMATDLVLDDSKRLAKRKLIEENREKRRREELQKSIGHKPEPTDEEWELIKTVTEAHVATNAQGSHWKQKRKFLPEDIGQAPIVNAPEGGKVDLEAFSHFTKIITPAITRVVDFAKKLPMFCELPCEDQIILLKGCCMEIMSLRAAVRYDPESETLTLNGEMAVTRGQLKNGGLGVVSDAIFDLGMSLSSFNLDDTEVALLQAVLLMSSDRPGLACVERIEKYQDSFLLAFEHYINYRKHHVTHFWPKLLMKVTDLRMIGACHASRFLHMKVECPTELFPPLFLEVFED
PGR (gene 5241), sequence (P06401 whole entry, looked up): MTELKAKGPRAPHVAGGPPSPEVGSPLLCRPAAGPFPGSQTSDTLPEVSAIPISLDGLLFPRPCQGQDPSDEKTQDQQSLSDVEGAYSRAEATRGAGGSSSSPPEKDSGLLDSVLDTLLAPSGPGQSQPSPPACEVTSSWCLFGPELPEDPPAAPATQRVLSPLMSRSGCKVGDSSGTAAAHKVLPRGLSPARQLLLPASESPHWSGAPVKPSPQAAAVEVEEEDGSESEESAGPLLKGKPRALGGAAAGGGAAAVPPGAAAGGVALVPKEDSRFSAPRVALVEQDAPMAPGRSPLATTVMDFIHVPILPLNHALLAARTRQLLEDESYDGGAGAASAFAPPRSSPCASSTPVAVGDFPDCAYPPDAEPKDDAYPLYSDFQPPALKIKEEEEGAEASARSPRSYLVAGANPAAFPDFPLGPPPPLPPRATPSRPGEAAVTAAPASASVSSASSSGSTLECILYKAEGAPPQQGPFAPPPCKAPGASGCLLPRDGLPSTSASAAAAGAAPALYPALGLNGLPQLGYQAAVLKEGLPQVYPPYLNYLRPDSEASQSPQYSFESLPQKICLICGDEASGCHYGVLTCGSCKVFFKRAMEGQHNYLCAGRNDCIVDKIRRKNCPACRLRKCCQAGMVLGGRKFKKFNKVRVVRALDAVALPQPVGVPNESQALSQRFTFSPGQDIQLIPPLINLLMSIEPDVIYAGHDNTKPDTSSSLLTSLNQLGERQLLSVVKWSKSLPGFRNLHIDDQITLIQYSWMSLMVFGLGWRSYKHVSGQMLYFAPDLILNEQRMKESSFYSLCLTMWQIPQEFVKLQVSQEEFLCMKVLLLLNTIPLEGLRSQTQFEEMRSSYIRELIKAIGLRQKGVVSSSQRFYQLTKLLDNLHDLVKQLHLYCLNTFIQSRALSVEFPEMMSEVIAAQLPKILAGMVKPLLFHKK
THRA (gene 7067), sequence (P10827 whole entry, looked up, the tested form may be a part): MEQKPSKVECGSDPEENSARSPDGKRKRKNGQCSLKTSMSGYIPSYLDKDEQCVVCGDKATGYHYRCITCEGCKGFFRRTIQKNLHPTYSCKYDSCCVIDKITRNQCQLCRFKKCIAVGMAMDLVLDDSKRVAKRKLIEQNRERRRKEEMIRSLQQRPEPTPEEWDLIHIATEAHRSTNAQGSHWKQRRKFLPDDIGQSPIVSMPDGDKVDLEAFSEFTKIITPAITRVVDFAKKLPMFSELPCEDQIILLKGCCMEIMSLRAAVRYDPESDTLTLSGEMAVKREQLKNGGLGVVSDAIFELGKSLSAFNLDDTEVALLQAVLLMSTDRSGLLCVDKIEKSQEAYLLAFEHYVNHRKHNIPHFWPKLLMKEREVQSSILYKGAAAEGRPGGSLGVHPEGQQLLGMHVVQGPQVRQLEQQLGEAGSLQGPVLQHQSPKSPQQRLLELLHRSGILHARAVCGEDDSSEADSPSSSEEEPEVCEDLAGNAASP
Nucleoli Translocation, AR (gene 367), sequence (P10275 whole entry, looked up): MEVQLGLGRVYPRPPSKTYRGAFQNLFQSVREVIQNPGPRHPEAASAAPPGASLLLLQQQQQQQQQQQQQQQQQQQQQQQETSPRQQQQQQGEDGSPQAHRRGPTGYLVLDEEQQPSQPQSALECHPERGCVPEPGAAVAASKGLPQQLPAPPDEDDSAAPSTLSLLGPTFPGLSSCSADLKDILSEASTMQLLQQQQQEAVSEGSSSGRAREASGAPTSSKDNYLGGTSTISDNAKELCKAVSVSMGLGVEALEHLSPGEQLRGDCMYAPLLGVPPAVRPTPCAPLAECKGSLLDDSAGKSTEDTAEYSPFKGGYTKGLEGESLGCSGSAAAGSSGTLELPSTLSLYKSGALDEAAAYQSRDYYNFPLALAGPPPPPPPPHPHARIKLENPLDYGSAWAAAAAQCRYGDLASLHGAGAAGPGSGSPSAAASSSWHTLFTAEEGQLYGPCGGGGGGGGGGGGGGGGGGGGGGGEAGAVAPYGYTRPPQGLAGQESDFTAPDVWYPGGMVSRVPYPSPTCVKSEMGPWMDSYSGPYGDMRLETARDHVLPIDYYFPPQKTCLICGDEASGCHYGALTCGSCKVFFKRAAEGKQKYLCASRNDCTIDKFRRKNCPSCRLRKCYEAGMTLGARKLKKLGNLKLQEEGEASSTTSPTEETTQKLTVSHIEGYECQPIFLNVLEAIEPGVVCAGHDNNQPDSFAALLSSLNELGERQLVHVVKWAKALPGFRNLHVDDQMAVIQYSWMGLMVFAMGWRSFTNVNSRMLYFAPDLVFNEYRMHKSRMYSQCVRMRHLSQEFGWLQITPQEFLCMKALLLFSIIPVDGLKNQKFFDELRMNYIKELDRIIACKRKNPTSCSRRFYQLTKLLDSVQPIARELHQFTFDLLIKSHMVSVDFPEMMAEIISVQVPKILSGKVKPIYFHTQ
Ratio of Nucleoli Translocation and Cytoplasm, AR (gene 367), sequence (P10275 whole entry, looked up): as above

As to `C/C=C1/C(=O)C[C@H]2[C@@H]3CCC4=CC(=O)CC[C@]4(C)[C@H]3CC[C@]12C`, the outcome in experiment [1], in [2], in experiment [3], in [4], in experiment [5] and in experiment [6] was inactive. The outcome in [7], in experiment [8], in [9] and in experiment [10] was inactive.
On to `CCCCC(C)=O`, for which the molecule was classed as inactive in experiment [11], in [12], in experiment [13], in [14] and in experiment [15].
As for `CC(=O)OCC(=O)[C@H]1CC[C@H]2[C@@H]3CCC4=CC(=O)CC[C@]4(C)[C@H]3CC[C@]12C`, the concentration at half-maximal activity (AC50) in experiment [16] was 844 nM (active); in experiment [17], 29.7 nM (active). Moreover, the outcome in experiment [1], in [2], in experiment [3], in experiment [4], in experiment [5] and in experiment [6] was inactive. The result in [7], in experiment [9] and in [10] was inactive.
Consider `CC(C)(C)C(O)/C=C/c1ccc2c(c1)OCO2` (centres undefined), for which the outcome in experiment [16], in experiment [1], in experiment [2], in experiment [17], in experiment [3] and in experiment [4] was inactive.
Take `CC(=CC(C)(C)C)CC(C)(C)C`: the result in [14], in experiment [15] and in experiment [18] was inactive.
For `OCCS`, the result in experiment [14], in experiment [15] and in experiment [18] was inactive.
For `CO[Si](OC)OC`, the outcome in experiment [14], in [15] and in [18] was inactive.
On to `O=C[C@H](O)[C@@H](O)[C@@H](O)CO`, for which the outcome in experiment [14], in [15] and in experiment [18] was inactive.
With `C/C(=C\c1ccc(C(=O)O)cc1)c1ccc2c(c1)C(C)(C)CCC2(C)C`, the outcome in [14], in experiment [15] and in experiment [18] was inactive.
As for `Cc1cc(N=Nc2c(O)ccc3ccccc23)c(S(=O)(=O)O)cc1Cl`, the outcome in [14], in [15] and in experiment [18] was inactive.
For the molecule `C=O.C=O.C=O.C=O.C=O.[Fe]`, the outcome in [14] and in [15] was inactive.
`Clc1ccc(-c2nc3sccn3c2/C=N/OCc2ccc(Cl)c(Cl)c2)cc1`: the result in [14] and in experiment [15] was inactive.

Source of the values: PubChem BioAssay (EPA / NIEHS).
